Screening results from PubChem BioAssay.
Sampled rows, rich in hits. Any-hit rate of the full collection: about 18%.
TDP1 inh: qHTS Assay for Inhibitors of Tyrosyl-DNA Phosphodiesterase (TDP1); Tyrosyl-DNA phosphodiesterase 1 (Homo sapiens), Q9NUW8; recombinant TDP1, AlphaScreen DNA substrate cleavage; 350,000 tested, 0.28% active; Potency, µM (series often up to 130 µM), most hits filed as inhibitors; AID 485290, 2010; note: nearly all actives have a fitted effect of over 40% in size
Target sequence (Q9NUW8 whole entry, looked up): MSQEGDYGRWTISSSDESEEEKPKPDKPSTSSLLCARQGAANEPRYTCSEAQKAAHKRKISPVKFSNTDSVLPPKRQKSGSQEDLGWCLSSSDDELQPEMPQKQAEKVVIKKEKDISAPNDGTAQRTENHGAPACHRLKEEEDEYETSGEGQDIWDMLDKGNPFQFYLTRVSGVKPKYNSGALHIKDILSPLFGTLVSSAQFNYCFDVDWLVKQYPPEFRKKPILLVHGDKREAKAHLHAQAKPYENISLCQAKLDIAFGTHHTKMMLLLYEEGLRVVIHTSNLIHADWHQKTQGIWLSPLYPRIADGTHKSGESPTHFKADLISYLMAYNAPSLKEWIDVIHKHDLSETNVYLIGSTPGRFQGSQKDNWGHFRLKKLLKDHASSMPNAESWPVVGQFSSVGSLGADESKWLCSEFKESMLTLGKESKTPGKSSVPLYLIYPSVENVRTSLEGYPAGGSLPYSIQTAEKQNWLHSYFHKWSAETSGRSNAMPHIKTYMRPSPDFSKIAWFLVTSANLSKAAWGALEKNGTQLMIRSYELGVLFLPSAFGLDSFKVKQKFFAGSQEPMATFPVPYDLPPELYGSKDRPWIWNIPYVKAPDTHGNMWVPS
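E. coli-derived human Tdp1, 1 nM final. Cpd preinc 15 min RT; substrate 15 nM final, 5 min RT; AS bead mix 10 ug/ml final, 10 min RT. Signal loss = tyrosine-FITC cleavage. No-enzyme wells = max signal.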
HepG2 viability: qHTS for Inhibitors of TGF-b: Cytotox Counterscreen | AID 588856, 2011 | Potency, µM (doses to about 46.1 µM), most hits filed as cytotoxic | HepG2 CAGA-GFP viability, ATP luminescence, 18 h | 410,000 tested, 0.76% active
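CellTiter-Glo luminescence gave cytotoxicity after 18 hours at 37 degrees C. The cells were HepG2 CAGA-GFP in 1% FBS DMEM, stimulated with 500 pg/mL TGF-beta after compound addition. %Activity was normalised to no-cell wells (complete cell-killing) and DMSO (no toxicity), and curves were fitted and classified.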
TDP1 cell CPT: qHTS for Inhibitors of human tyrosyl-DNA phosphodiesterase 1 (TDP1): qHTS in cells in presence of CPT | chicken DT40 Tdp1-/-;hTDP1 cells + 20 nM CPT, ATP luminescence, 48 h | Potency, µM (series often up to 46.2 µM), actives largely listed as inhibitors | 420,000 tested, 12% active; note: nearly all actives have a fitted effect of over 55% in size
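Cell growth measured by CellTiter-Glo luminescence after a minimum 48 h, 37 C compound exposure with 20 nM CPT in Tdp1-knockout DT40 cells stably expressing hTDP1, seeded 400/well; qHTS titration format.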
TGFb SMAD3 inh: qHTS for Inhibitors of TGF-b | 410,000 tested, 1.2% active | HepG2 CAGA-GFP TGF-b/SMAD3 reporter, GFP fluorescence, 18 h; TGF-beta stimulated, 500 pg/mL final | AID 588855, 2011 | Potency, µM (doses to about 46.1 µM), actives largely listed as inhibitors; note: nearly all actives have a fitted effect of over 65% in size
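Per well, imaged GFP fluorescence of HEPG2 CAGA-GFP cells gives the signal; cells get compound, then TGF-beta (500 pg/mL final), 18 h at 37 degrees C; %Activity versus -TGF-beta and +DMSO controls.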
TDP1 cell noCPT: qHTS for Inhibitors of human tyrosyl-DNA phosphodiesterase 1 (TDP1): qHTS in cells in absence of CPT; Potency, µM (highest dose often 46.2 µM), hits mostly inhibitors; DT40 Tdp1-/- hTDP1 cells, no CPT, ATP luminescence, 48 h; 420,000 tested, 15% active; AID 686978, 2013; note: nearly all actives have a fitted effect of over 55% in size
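Stably hTDP1-transfected Tdp1-null chicken DT40 cells were treated with library compounds minus camptothecin and grown for at least 48 hr at 37 °C, after which cellular ATP was quantified by luminescence.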
IL1B secr inh: qHTS for Inhibitors of Inflammasome Signaling: IL-1-beta AlphaLISA Primary Screen. THP-1 LPS/ATP IL-1B secretion, AlphaLISA, 16 h; active compounds read low. activity change, % at 57.5 µM. 360,000 tested, 4.7% active; in the data active = activity change below about -50%; inconclusive = mostly about -30% to -49%
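Secreted IL-1B measured by AlphaLISA bead assay after 16 h compound exposure of THP-1 cells; compounds (final up to 57.5 uM) added 1 h before LPS (250 ng/mL) and ATP (1.25 mM) stimulation; lower signal means less secretion.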
A number is an active result; – = inactive; ? = inconclusive; · = not tested or not shown; [ ] = another dose, or the depositor's remark. Unless noted, calls come from the whole dose curve; as a rule, active = well fitted curve in the direction sought with a large enough effect; inconclusive = small, poorly fitted or top-dose-only effect, or another doubt; inactive = no such curve, though single readings can be large; an effect the other way counts as inactive or inconclusive.

SMILES	TDP1 inh	HepG2 viability	TDP1 cell CPT	TGFb SMAD3 inh	TDP1 cell noCPT	IL1B secr inh
CCC[C@@H]1C[C@@H](C(=O)N[C@@H]([C@H]2O[C@H](SC)[C@H](O)[C@@H](O)[C@H]2O)[C@H](C)Cl)N(C)C1	·	·	–	·	–	·
Cc1cc(C)cc(OCC(=O)Nc2cccc(-c3nc4ncccc4o3)c2)c1	–	–	23µM	–	21µM	?
O=C(c1ccccc1F)N1CCC2CC1c1cc(-c3ccc4c(c3)OCO4)ccc12 (stereo not given)	·	–	?	?	21µM	–
COc1ccc(CCC(=O)N2CCN(S(=O)(=O)c3cccc(Cl)c3)CC2)cc1	–	–	?	–	?	–
Cc1nn(CC(=O)NCCN2CCOCC2)c(=O)c2cc3sccc3n12	–	–	–	–	–	–
O=C(Nc1ccc(Br)cc1)c1cccn1-c1ncc(C(F)(F)F)cc1Cl	–	–	16µM	?	?	–
Cc1noc(/C=C/N(C)C)c1S(=O)(=O)N1CCCC(C(=O)Nc2ccccc2F)C1 (stereo not given)	–	–	?	–	–	–
CS(=O)(=O)c1nc(-c2ccccc2)cc(C(F)(F)F)n1	–	13µM	1µM	?	1.2µM	-96
COCCOC(=O)Cn1nnc2sc(-c3ccccc3)cc2c1=O	–	–	–	–	–	·
Cc1c(CCCN)c2ccccc2n1Cc1ccccc1	–	16µM	?	?	16µM	-71
O=C(CN1C(=O)c2ccccc2C1=O)OCC(=O)N1CCCCC1	–	–	–	–	–	–
C(=N\Nc1ccccn1)/c1ccc2c(c1)OCCO2	–	–	–	–	?	-69.2
CCCSc1nnc(NC(=O)Nc2ccc(F)cc2)s1	–	–	21µM	?	21µM	–
O=C(Nc1ccc(S(=O)(=O)N2CCCCC2c2cccnc2)cc1)c1ccc(Br)cc1 (stereo not given)	–	–	16µM	–	9.2µM	·
CS(=O)(=O)c1ccc([C@H](O)[C@H](CO)NC(=O)C(Cl)Cl)cc1	–[21 µM]	·	·	·	·	·
CC(C)CCNC(=O)c1onc(CSc2ccccc2)c1C(=O)NCCC(C)C	·	–	23µM	–	?	–
O=C(CN1C(=O)COc2ccc(S(=O)(=O)N3CCOCC3)cc21)N1CCN(c2ccc(Cl)cc2)CC1	–	–	·	–	·	·
CN1C(=O)C(C)(C)c2cc(S(=O)(=O)NCc3ccc(C(=O)NCc4ccco4)cc3)ccc21	·	–	–	?	?	–
O=C(C1CCC(Cn2c(=O)c3sccc3n(Cc3ccccc3F)c2=O)CC1)N1CCOCC1 (stereo not given)	–	–	16.4µM	–	?	·
O=C1C(=NO)CC(c2ccccc2)N1c1ccccc1 (stereo not given)	·	–	–	–	–	–
Cc1ccc(S(=O)(=O)c2cn(Cc3ccccc3)c3cc(N4CCCCC4)c(F)cc3c2=O)cc1	–	–	8.2µM	–	16µM	·
CC1(C)CCC[C@@](C)([C@H]2CC[C@]3(C)[C@@H]2[C@H](O)C[C@@H]2[C@@]4(C)CC[C@H](O)C(C)(C)[C@@H]4[C@@H](O)C[C@]23C)O1	–	·	·	·	·	·
Cc1ccc(S(=O)(=O)N2CC3CCCC2C3)cc1 (stereo not given)	–	–	–	–	?	·
Cc1ccc2c(c1)CN(CCNC(=O)C(C)Oc1ccccc1)CC(C)O2 (stereo not given)	·	·	–[9.04 µM]	·	–	·
Cc1cccc(OCC(=O)Nc2ccc3c(c2)nc(CCN2CCC(C)CC2)n3C)c1	–	–	?	–	?	-64
SMILES	TDP1 inh	HepG2 viability	TDP1 cell CPT	TGFb SMAD3 inh	TDP1 cell noCPT	IL1B secr inh
CCOc1ccc(NC(=O)CSC2=Nc3ccccc3C3=NC(Cc4ccccc4)C(=O)N23)cc1 (stereo not given)	–	–	?	–	?	·
O=C(c1ccccn1)N1N=C2/C(=C/c3ccccc3)CCCC2C1c1ccccc1 (stereo not given)	–	–	?	–	?	–
CCN1CCN(CCCNC(=O)c2ccc3nc(Cc4ccccc4)oc3c2)CC1	–	–	–	?	–	·
CCOc1ccc(CN(C)C(=O)CCc2ccc(S(=O)(=O)N3CCCCCC3)cc2)cc1	–	–	–	?	–	?
O=C(CN1CCN(Cc2ccccc2)CC1)Nc1ccc(Br)cc1	·	–	?	?	21µM	–
COc1cccc(-c2cc3nc4c(c(NCC(C)(C)CN(C)C)n3n2)CCCC4)c1	–	–	?	?	?	·
COc1cccc(/C=N/NC(=O)COc2cccc3cccnc23)c1O	–	–	7.3µM	?	4.1µM	–
CCN(CC(=O)NCc1ccc(Cl)cc1)C(=O)CSc1cc(C)ccc1C	–	–	?	–	?	-58
COc1ccc(-c2oc3ccc(-c4cc(OC)c(OC)c(OC)c4)cc3c2C#Cc2ccsc2)cc1	·	–	?	–	?	–
CCCc1cnc2c(c1SCC(=O)Nc1ccc(C)c(Cl)c1)c(=O)n(C)c(=O)n2C	–	–	18µM	–	?	·
Cc1ccc(Cn2c(CCNc3nc(-c4ccc(Cl)c([N+](=O)[O-])c4)cs3)nc3cc(Cl)c(Cl)cc32)cc1	·	–	?	–	?	–
O=C(CCc1nc2ccccc2s1)N1CCOc2ccc(CN3CCc4sccc4C3)cc2C1	·	·	–[9.04 µM]	·	?	·
Cc1ccc2nc(-c3ccc(O)cc3)c(Nc3ccc(Cl)cc3)n2c1	–	–	?	18µM	?	·
Cc1ccc(C(=O)Nc2ccc(F)cc2)cc1NC1=NC2CS(=O)(=O)CC2S1 (stereo not given)	·	–	–	–	–	–
Cc1cccc(N2C(=O)CC(Sc3ncn[nH]3)C2=O)c1 (stereo not given)	?	–	1.84µM	–	1.84µM	–
Cc1ccc(CN2CCN(Cc3ccncc3)CC2CCO)o1 (stereo not given)	–	–	–	–	?	–
CCOc1ccc2nc(NC3=NC(c4ccc(OC)cc4)CC(=O)N3)nc(C)c2c1 (stereo not given)	–	–	23µM	?	21µM	-103
CCOc1cc(/C=C/c2cc(C(F)(F)F)[nH]c(=O)n2)ccc1O	–	–	?	?	?	-63
O=c1[nH]c2ccccc2cc1CN(Cc1cccnc1)S(=O)(=O)c1ccc(Cl)cc1	–	–	?	–	25.9µM	-60.6
